The full list was thinned out, with hits kept by preference.
CBX7 AlphaScr – blocks human CBX7 binding to H3K27me3 peptide | normalised signal (fraction of DMSO) (concentration not given with the values) | 1.1% of 66,000 active | AlphaScreen His6-CBX7 / biotin-H3K27me3 peptide binding; stronger effect = lower value | AID 1224903; in the data active = normalised signal below about 0.5
Target sequence (O95931 whole entry, looked up): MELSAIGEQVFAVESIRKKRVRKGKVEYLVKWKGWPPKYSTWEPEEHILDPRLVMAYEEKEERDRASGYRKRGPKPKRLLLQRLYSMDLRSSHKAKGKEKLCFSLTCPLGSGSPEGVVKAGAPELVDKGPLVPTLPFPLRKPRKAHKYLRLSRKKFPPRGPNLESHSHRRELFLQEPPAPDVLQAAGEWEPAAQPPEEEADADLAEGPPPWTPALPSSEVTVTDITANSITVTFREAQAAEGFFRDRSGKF
A number is an active result.

Screening Cc1ccc(NC(=O)C2CCN(S(=O)(=O)c3c(C)noc3/C=C/c3cccs3)CC2)c(C)c1 returned CBX7 AlphaScr inactive.
`O=C(Nc1ccc(Cl)cc1)c1cccnc1Nc1ccc(F)cc1` gave CBX7 AlphaScr inactive.
`CCOc1ccc2nc(N3CCCC(C(=O)NCCCN4CCN(C)CC4)C3)sc2c1` (stereo not drawn) gave CBX7 AlphaScr 0.44.
Screening O=C(NC1CCCCCCC1)C1c2ccccc2C(=O)N1Cc1ccc(F)cc1Cl (stereo not drawn) returned CBX7 AlphaScr inactive.
`CCc1ccccc1N(CC)C(=O)CCC(=O)Nc1ccc2nc(N3CCOCC3)cc(C)c2c1` gave CBX7 AlphaScr inactive.
`COc1cccc(C(=O)Nc2nc(-c3ccccc3)c(C)s2)c1` gave CBX7 AlphaScr inactive.
For CC1CCCN(S(=O)(=O)c2ccc(C(=O)Nc3nnc(-c4cccs4)o3)cc2)C1 (stereo not drawn) the results were CBX7 AlphaScr inactive.
Screening CCCN(CCC)S(=O)(=O)c1ccc(C(=O)Nc2nnc(C3CC3)o2)cc1 returned CBX7 AlphaScr inactive.
CCc1ccc2oc(-c3ccc(NC(=O)c4ncn[nH]4)cc3)nc2c1 was read as CBX7 AlphaScr 0.
Screening COc1ccccc1NC(=O)Cn1cc(S(=O)(=O)c2ccccc2)c(=O)c2cc(Cl)ccc21 returned CBX7 AlphaScr inactive.
`CC1CN(S(=O)(=O)c2ccc(C(=O)Nc3nc(-c4ccccn4)cs3)cc2)CC(C)O1` (stereo not drawn) gave CBX7 AlphaScr 0.31.
For CC(=O)N1CCN(CC(O)COc2ccc(Br)cc2)CC1 (stereo not drawn) the results were CBX7 AlphaScr 0.464.
For CCC(=O)Nc1nc(C)c(-c2csc(Nc3ccc(OC)cc3)n2)s1 the results were CBX7 AlphaScr 0.5.
Screening O=C(CCn1c(=O)[nH]c2ccsc2c1=O)N1CCN(c2cccc(C(F)(F)F)c2)CC1 returned CBX7 AlphaScr inactive.
O=C(c1ccc2c(c1)N(Cc1ccccc1)CCS2)N1CCCCCC1 was read as CBX7 AlphaScr 0.46.
For N#Cc1nc(COc2cccc(Cl)c2)oc1N1CCCCC1 the results were CBX7 AlphaScr inactive.
Cc1cccn2c(Nc3ccc4c(c3)OCCO4)c(-c3ccc(Cl)cc3)nc12 was read as CBX7 AlphaScr 0.48.
`CC1CC(C)CN(S(=O)(=O)c2ccc(C(=O)Nc3nc(-c4ccncc4)cs3)cc2)C1` (stereo not drawn) gave CBX7 AlphaScr inactive.
Cc1cc(N2CCC(C)CC2)nc2ccc(NC(=O)C3CCC(C)CC3)cc12 (stereo not drawn) was read as CBX7 AlphaScr inactive.
Screening Cc1cccc(C)c1NC(=O)C1(N(C(=O)c2ccc(-n3cnnn3)cc2)c2ccccc2)CCCC1 returned CBX7 AlphaScr inactive.
Screening CCOC(=O)c1cnc2c(C(F)(F)F)cccc2c1Nc1ccc(NC(C)=O)cc1 returned CBX7 AlphaScr inactive.
COCc1nnc(NC(=O)c2ccc(S(=O)(=O)N3CC(C)CC(C)C3)cc2)o1 (stereo not drawn) was read as CBX7 AlphaScr inactive.
Cc1cc(C)cc(NC(=O)CSc2nccn2-c2ccc(Cl)cc2)c1 was read as CBX7 AlphaScr 0.424.
Screening CCOC(=O)N1CCC(N2Cc3cccc(C(=O)Nc4ccc(C(C)C)cc4)c3C2=O)CC1 returned CBX7 AlphaScr inactive.
Screening FC(F)(F)C(F)(F)C(F)(F)c1nnc2ccc(Cl)nn12 returned CBX7 AlphaScr inactive.
For CC1CCCC(NC(=O)CCNS(=O)(=O)c2ccc3c(c2)CCC(=O)N3)C1C (stereo not drawn) the results were CBX7 AlphaScr inactive.
`CCOc1ccc(C2NCCc3c2[nH]c2ccccc32)cc1` (stereo not drawn) gave CBX7 AlphaScr inactive.
Screening COc1ccc(-c2nc3cc(C)ccn3c2NC(=O)c2cccc(C(F)(F)F)c2)cc1OC returned CBX7 AlphaScr inactive.
COc1cccc2c(S(=O)(=O)Nc3ccc(C(=O)O)cc3)ccnc12 was read as CBX7 AlphaScr 0.116.
`CN(C(=O)Cn1ncc2c1-c1ccccc1OC2)c1cccc(C(F)(F)F)c1` gave CBX7 AlphaScr inactive.
CCOC(=O)c1cnc2c(C)cc(Cl)cc2c1Nc1ccc(N(C)C)cc1 was read as CBX7 AlphaScr inactive.
`N#Cc1nc(COc2ccccc2)oc1N1CCCCCC1` gave CBX7 AlphaScr 0.46.
c1ccn2c(Nc3ccc4c(c3)OCCO4)c(-c3ccc(N4CCOCC4)cc3)nc2c1 was read as CBX7 AlphaScr inactive.
`CCOc1cc2c(cc1OCC)C(c1cccc(F)c1F)NCC2` (stereo not drawn) gave CBX7 AlphaScr inactive.
Screening COc1cc(OC)c(NC(=O)c2sc3ncn(CC(=O)N4CCCC4)c(=O)c3c2C)cc1Cl returned CBX7 AlphaScr inactive.
For OC(CN1CCCCC1)Cn1c2ccccc2c2ccccc21 (stereo not drawn) the results were CBX7 AlphaScr inactive.
Screening COc1ccc(OC)c(CCNc2ccc3nnc(CCC(=O)Nc4ccc(C)cc4)n3n2)c1 returned CBX7 AlphaScr inactive.
c1ccc(Nc2c(-c3ccc(N4CCOCC4)cc3)nc3ccccn23)cc1 was read as CBX7 AlphaScr inactive.
For COc1ccc(-n2nc3c(c2NC(=O)c2ccc(OC(C)C)cc2)CSC3)cc1 the results were CBX7 AlphaScr inactive.
COc1ccc(CNc2ccc3c(c2)ncn3C(C)(C)C)cc1 was read as CBX7 AlphaScr inactive.
For Cc1ccnc(Nc2nc(-c3ccc(C(C)C)cc3)cs2)c1 the results were CBX7 AlphaScr inactive.
`Cc1ccc(Nc2nnc(-c3ccc(C)c(S(=O)(=O)NC(C)(C)C)c3)c3ccccc23)cc1` gave CBX7 AlphaScr inactive.
`c1ccc(CSc2nnc3c(n2)[nH]c2ccccc23)cc1` gave CBX7 AlphaScr inactive.
COc1ccc(C2CC(=O)N(CC(=O)N3CCCCC3)c3ccccc3S2)cc1OC (stereo not drawn) was read as CBX7 AlphaScr inactive.
COc1ccc(NC(=O)C(=O)NCCc2ccccc2)cc1OC was read as CBX7 AlphaScr inactive.
`COc1cccc(N2CCN(C(=O)C(NS(=O)(=O)c3ccc4c(c3)CCC(=O)N4)c3ccccc3)CC2)c1` (stereo not drawn) gave CBX7 AlphaScr inactive.
CCOc1cc(O)c(-c2n[nH]c(C)c2Oc2ccccc2)cc1CC was read as CBX7 AlphaScr inactive.
For N#Cc1nc(COc2ccc(F)cc2)oc1N1CCCCCC1 the results were CBX7 AlphaScr 0.5.
OC(COc1ccc(Br)cc1)Cn1cnc2ccccc21 (stereo not drawn) was read as CBX7 AlphaScr inactive.
For Cc1nnc(NC(=O)c2ccc(S(=O)(=O)N3CCC(C)CC3)cc2)o1 the results were CBX7 AlphaScr 0.028.
Screening CCc1nc2ccccc2c(NC(=O)CN2CCN(C)CC2)c1C returned CBX7 AlphaScr 0.053.
For O=C(Nc1ccccc1-c1nc2ccccc2[nH]1)c1ccc(-c2ccccc2)cc1 the results were CBX7 AlphaScr inactive.
COc1cc(OC)cc(OCC(O)Cn2cnc3cc(C)c(C)cc32)c1 (stereo not drawn) was read as CBX7 AlphaScr inactive.
Screening COc1ccc2c(c1)c(=O)c(S(=O)(=O)c1ccc(Cl)cc1)cn2CC(=O)Nc1ccccc1 returned CBX7 AlphaScr inactive.
`O=C(Nc1ccc2oc(-c3ccncc3)nc2c1)c1ccc(-c2ccc(Cl)cc2)o1` gave CBX7 AlphaScr inactive.
Cc1ccc(CNC(=O)CN2C(=O)COc3ccc(C(C)(C)C)cc32)cc1 was read as CBX7 AlphaScr inactive.
For CCOC(=O)c1cnc2ccc(Cl)cc2c1Nc1ccc(N2CCOCC2)cc1 the results were CBX7 AlphaScr inactive.
`Cc1cccc(NC(=O)CSc2nccn2-c2ccc(Cl)cc2)c1` gave CBX7 AlphaScr 0.449.
For CCCCCCNC(=O)CCc1c(C)nc2cc(-c3cccc(F)c3)nn2c1C the results were CBX7 AlphaScr inactive.
Screening O=C(c1ccc2c(c1)N(Cc1ccccc1)CCS2)N1CCc2ccccc21 returned CBX7 AlphaScr inactive.
